Shown are actives, neighbours in structure and some others; about 2.8% of the full set was active somewhere.
MsrA inh – inhibits bovine methionine sulfoxide reductase A; purified bovine MsrA, absorbance read-out; inhibition, % at 15.5 µM; actives 0.75% (n = 360,000); AID 651718; in the data active means inhibition above about 4.5%;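 further: 0% = vehicle wells with enzyme and 100% = reference inhibitor wells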
bovine MsrA act – activates bovine MsrA enzyme; purified bovine MsrA, absorbance read-out; activation, % at 10.6 µM; actives 0.3% (n = 360,000); in the data active means activation above about 7.5%;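 further: 0% = vehicle and 100% = reference activator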
HGIII-sPLA2 inh – Blocks human group III sPLA2 activity. Q9NZ20. QFRET BODIPY PC-A2 liposome hydrolysis, fluorescence. inhibition, % at 12.2 µM. actives 0.56% (n = 370,000). AID 743126;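 active means inhibition above mean plus 3 SD of compounds lying within the high and low control bounds, cut at about 19% in these data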;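 further: 0% = median of test compound wells and 100% = no enzyme DMSO wells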
Target sequence (Q9NZ20 whole entry, looked up): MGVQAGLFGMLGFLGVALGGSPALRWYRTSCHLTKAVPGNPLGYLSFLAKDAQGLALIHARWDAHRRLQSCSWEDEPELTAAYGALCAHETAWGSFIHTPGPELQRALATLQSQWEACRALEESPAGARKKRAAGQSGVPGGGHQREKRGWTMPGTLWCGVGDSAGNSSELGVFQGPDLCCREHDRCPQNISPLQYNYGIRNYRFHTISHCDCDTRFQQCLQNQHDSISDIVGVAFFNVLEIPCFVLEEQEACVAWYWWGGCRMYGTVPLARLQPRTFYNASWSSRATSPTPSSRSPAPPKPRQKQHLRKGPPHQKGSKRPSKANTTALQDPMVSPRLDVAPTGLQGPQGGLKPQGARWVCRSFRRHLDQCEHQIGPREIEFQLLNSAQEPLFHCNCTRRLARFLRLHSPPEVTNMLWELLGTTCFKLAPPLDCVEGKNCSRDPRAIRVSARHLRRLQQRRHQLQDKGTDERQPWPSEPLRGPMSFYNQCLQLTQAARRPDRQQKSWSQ
rCAG RNA binder – binds r(CAG) RNA repeats. AID 651821. actives 1.3% (n = 370,000). r(CAG) RNA repeat, TO-PRO-1 dye displacement fluorescence. inhibition, % at 3 µM;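 active means inhibition above the plate cutoff, the mean of all test compounds on that plate plus 3 SD, cut at about 35% in these data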;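 further: 0% = DMSO alone and 100% = 100 µM mitoxantrone as full dye displacement; higher means more dye released from RNA so lower well fluorescence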
rCAG binder conf – r(CAG) RNA repeat binding, confirmation; shares compounds with rCAG RNA binder; TO-PRO-1 dye displacement fluorescence; inhibition, % at 3 µM; actives 70% (n = 4,300); AID 652065;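 active means inhibition above a per-plate cutoff, the mean inhibition of sample wells plus 3 SD, cut at about 35% in these data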;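 further: loss of TO-PRO-1 fluorescence as compound displaces dye from 1x1 AA loop RNA; 0% = DMSO only wells and 100% = 100 µM mitoxantrone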
DNA CAG counter – counter-screen for rCAG RNA binders: DNA CAG dye complex inhibitors; shares compounds with rCAG RNA binder; d(CAG) DNA oligo TO-PRO-1 dye displacement, fluorescence; inhibition, % at 3 µM; actives 94% (n = 4,300); AID 652068;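 active means inhibition above its plate's cutoff, the mean test-well inhibition plus 3 SD, cut at about 4.8% in these data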;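 further: 0% = DNA dye mix with DMSO and 100% = 100 µM mitoxantrone; hits displace the dye from DNA and so lower well fluorescence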
An asterisk follows results filed as active; / = not tested or not shown.

SMILES	MsrA inh	bovine MsrA act	HGIII-sPLA2 inh	rCAG RNA binder	rCAG binder conf	DNA CAG counter
COc1ccc(-c2nnc(SCC(=O)Nc3ccc(S(=O)(=O)Nc4cc(C)nc(C)n4)cc3)n2-c2ccc(OC)cc2)cc1	/	/	-38.1	48.8*	43.6*	15.2*
CC1CCc2sc(NC(=O)C3CC(Cl)=CCC3C(=O)O)c(C#N)c2C1 (stereo not drawn)	2.4	-4.9	-17.9	49.0*	42.1*	12.6*
CCOC(=O)c1ccc(N2C(=O)c3n[nH]c(-c4ccco4)c3C2c2cccc([N+](=O)[O-])c2)cc1 (stereo not drawn)	1.5	-3.3	6.7	73.5*	18.9	13.5*
Cc1cc(SCC(=O)c2ccc(O)c(O)c2)n2nc(C)c(-c3ccccc3)c2n1	-0.9	-6.0	1.0	50.4*	67.2*	33.4*
Cc1ncc(CO)c2c1Oc1nc(-c3ccccc3)nc(SCC(=O)Nc3cccc(O)c3)c1C2	-0.4	-2.2	5.2	58.1*	29.8	16.9*
CC(C)(C)c1ccc(NC(=O)COC(=O)c2ccc(NS(=O)(=O)c3ccc(F)c(F)c3)cc2)cc1	0.8	-8.0	-111.4	70.1*	66.8*	24.1*
CCS(=O)(=O)C1=NN2C(=N)/C(=C\c3ccc(SCc4ccco4)o3)C(=O)N=C2S1	1.2	-4.0	-18.2	84.5*	88.8*	70.4*
Cn1ncc(Cl)c1C(=O)NCc1ccco1	-0.3	-7.0	-6.4	-0.2	/	/
NS(=O)(=O)c1cccc(NC(=O)COC(=O)/C(=C/c2cccs2)c2cccs2)c1	2.2	-2.9	-6.5	14.5	/	/
CCOc1ccc(C(=O)Oc2cc(C)[nH]c(=O)c2[N+](=O)[O-])cc1	0.7	1.4	11.9	73.9*	-0.1	-0.6
Cc1cc(NS(=O)(=O)c2ccc(NC(=O)CSc3nnc(-c4ccco4)n3-c3ccc(Cl)cc3)cc2)nc(C)n1	/	/	-32.0	45.9*	33.3	12.2*
Cc1coc2c1C(=O)C(=O)c1c-2ccc2c1CCCC2(C)C	0.9	-3.6	0.1	43.3*	23.3	13.1*
CCOc1ccc2nc(NC(=O)Nc3ccccc3)sc2c1	-0.3	-2.9	-8.0	49.9*	15.2	20.3*
COc1ccc(-c2cc3c(c4c2ccn4C)C2CCC3C2)cc1 (stereo not drawn)	1.0	-2.4	16.0	6.4	/	/
Cc1ccc2ncc(S(=O)(=O)c3ccccc3)c(N3CCCCC3C)c2c1 (stereo not drawn)	-0.7	-2.6	4.2	4.1	/	/
Cc1ccccc1C(=O)Nc1ccc2c(C#N)c3nc4ccccc4nc3n2c1	0.7	-6.9	-2.0	36.0*	26.0	14.3*
Cc1cc(NS(=O)(=O)c2ccc(NC(=O)Cc3ccc(Cl)c(Cl)c3)cc2)no1	-0.6	-3.9	-41.4	49.5*	35.2*	8.8*
CCn1c(C(C#N)/C(=N\S(=O)(=O)c2cccs2)c2ccccc2)nc2ccccc21 (stereo not drawn)	2.3	-8.8	-16.3	37.0*	31.6	7.8*
CCOc1ccc2nc(NC(=O)Nc3cccs3)sc2c1	-0.5	-2.3	-9.4	63.6*	28.6	28.2*
Cc1c(C(=O)Nc2ccc(S(N)(=O)=O)cc2)oc2ccc(Cl)cc12	0.1	-2.8	3.4	7.3	/	/
COc1ccc2nc(-n3c(O)c(C4=c5ccccc5=NC4=O)[nH]c3=S)sc2c1	0.8	-7.7	1.5	49.5*	93.6*	78.5*
COc1ccc(CC(=O)NNC(=O)c2ccco2)cc1	-1.2	-4.4	3.0	-1.8	/	/
O=c1cc(-c2ccccc2F)oc2ccccc12	0.7	-8.7	1.1	2.7	/	/
O=c1c(O)c(-c2ccccc2)oc2cc(O)cc(O)c12	1.9	-12.2	-15.9	13.3	/	/
COc1ccc(-c2nc3ccccc3[nH]2)cc1	1.7	-7.7	-0.6	-0.1	/	/
O=C(O)c1[nH]c2ccccc2c1C(c1c(F)cccc1Cl)c1c(C(=O)O)[nH]c2ccccc12	-1.1	-3.9	-39.4	57.4*	32.1	8.0*
COC(=O)c1sc(N2C(=O)C(O)=C(C(=O)c3ccc(C)o3)C2c2ccc(OC)c(OC)c2)nc1C (stereo not drawn)	2.7	-5.6	-5.2	37.0*	36.0*	9.9*
